Tgondii IFNg = T. gondii growth inhibition with IFN-gamma, primary screen, cell-based | Toxoplasma gondii growth in IFN-gamma-treated host cells; active compounds read low | activity change, negative = inhibition, % (concentration not given with the values) | 69,000 compounds, 3.8% hits; in the data active = activity change below about -70%, passing the limit was not always enough;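 also: host cells are HeLa cells infected with Toxoplasma gondii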
* hit, by the source's call; i = inactive. The sample as a whole holds a higher share of hits than the screen did.

SMILES	Tgondii IFNg
CO[C@H]1CN(C)C(=O)c2cc(NC(=O)c3ccc(Oc4ccccc4)cc3)ccc2OC[C@@H](C)NC[C@H]1C	21.5
Cc1ccccc1Nc1nnc(-c2ccccc2)c(-c2ccccc2)n1	14.6
O=C(/C=C/c1cccs1)NCC1Cc2cc(F)cc(-c3ccccn3)c2O1 (centres undefined)	-4.2
CCN1CC[C@@]2(CN(C(=O)C3CCOCC3)C[C@H]2c2ccccc2)C1=O	-11.0
O=C(CCn1c(=O)[nH]c2ccccc21)N1CCn2cncc2C1	-26.7
CCN1c2cc(C)ccc2-n2cccc2C12CCN(C(=O)Nc1cccc(Br)c1)CC2	-83.9*
COCCN1C(=O)CCc2cc(NS(=O)(=O)c3ccc(C)c(C)c3)ccc21	22.0
CC(C)N1CC(c2ncn[nH]2)c2cc(C(=O)N3CCCCC3)ccc21 (centres undefined)	-1.8
Cc1ccc(S(=O)(=O)c2ncsc2SCc2ccc(Cl)cc2Cl)cc1	-93.8*
COc1ncc(-c2cc(NCCN(C)C)nc3[nH]ccc23)c(OC)n1	0.6
COc1ccc(-c2nc3c(s2)CN(S(=O)(=O)c2ccc(C)c(C)c2)CC3)cc1	-103.1*
COCC(=O)Nc1cccc(-c2ccc3c(c2)OCO3)c1	37.8
Cc1ccc(S(=O)(=O)Nc2ccc3c(c2)C(=O)N([C@@H](C)CO)C[C@H](C)[C@H](CN(C)Cc2ccc(C(F)(F)F)cc2)O3)cc1	-56.5
COC(=O)[C@@H]1C[C@H](NC(=O)c2cc3ccccc3n2C)CN1C	20.8
Cc1cc(C)c2c(n1)sc1c3ccccc3c(N)nc12	-102.2*
Nc1cc(-c2ncccc2C(=O)N2C[C@H]3CC[C@@H]2C3)c2cc[nH]c2n1	5.9
CCN(C(=O)c1cnc(NC)nc1)C1CCN(C)CC1	-0.8
O=C(/C=C/c1ccccc1)NCC1=CCCN(C2C=CCCC2)C1 (centres undefined)	-1.0
COc1ccc(C(=O)N(Cc2ccccc2)C2(C(=O)NCc3ccccc3)CCN(C(C)=O)CC2)cc1	-24.9
CC(=O)N(c1ccc(NS(=O)(=O)c2cccs2)cn1)S(=O)(=O)c1cccs1	-102.5*
COC(=O)[C@@H]1Cc2c([nH]c3ccccc23)CN1C(=O)c1cc(C)nc(C)n1	-72.5*
CC1CCC(NC(=O)CN2C(=O)CCc3cc(S(=O)(=O)N4CCC(C)CC4)ccc32)CC1 (centres undefined)	-69.8
CCc1nc(OCC(=O)NCc2ccccc2)c2ccccc2n1	2.9
O=C(O)C1CN(C(=O)c2[nH]c3ccc(Cl)cc3c2-c2ccccc2)CCN1 (centres undefined)	37.2
O=C(Nc1nc(-c2ccccn2)cs1)c1ccccc1CN1CCCCC1	-14.3
SMILES	Tgondii IFNg
CCOc1ccc(OCC)c(NC(=O)C2=C(C)C(=O)OC23CCN(CC)CC3)c1	153.2
CCOc1ccc(S(=O)(=O)N2CCc3nc(-c4ccccc4)sc3C2)cc1	14.8
Cn1cccc1C(=O)NCc1cn2c(n1)CN(C(=O)c1cccs1)CC2	-12.8
Cc1onc(-c2ccccc2)c1NC(=O)NCc1csc(-c2cccs2)n1	7.4
CCc1ccccc1S(=O)(=O)NCC(c1cccnc1)c1cn(C)c2ccccc12 (centres undefined)	-83.0*
CC(C)CN1CC2(CCN(C(=O)Cc3ccsc3)CC2)C2(CCN(C)C2=O)C1 (centres undefined)	19.6
C[C@@H]1CCCCO[C@H](CN(C)CC2CC2)[C@H](C)CN([C@H](C)CO)C(=O)c2cc(NC(=O)c3ccccc3)ccc2O1	92.0
COc1ccc(C2c3[nH]c4ccccc4c3CCN2C(=O)c2cccnc2)cc1 (centres undefined)	256.0
CCOc1ccccc1NC(=O)N1C[C@H](N(C)C)C[C@H]1CO	5.7
Cc1cccc(-n2ncc3c(NCCCn4ccnc4)ncnc32)c1	58.2
Cc1cccc(CC(=O)NCCc2csc(-c3ccc(Cl)cc3)n2)c1	36.1
COc1ccccc1OCc1cc(C(=O)N(C)Cc2cc(C)no2)no1	-9.5
COc1ccc(C(=O)N2CCC(c3c(S(C)(=O)=O)cnc4ncnn34)CC2)cc1OC	53.2
COc1cccc(C(=O)N2CCc3c([nH]c4ccccc34)C2c2ccc(SC)cc2)c1 (centres undefined)	-63.0
COc1ccc(-c2nccn2CCCN(C)C)c(OC)c1	-3.9
C=C(C)COc1cccc(C(=O)NCCn2cccn2)c1	41.3
Cc1ccccc1NC(=O)Cn1c(=O)cc(C(=O)N2CCCCC2)c2ccccc21	6.0
CCOc1ccc(NS(=O)(=O)c2ccc(NC(=O)c3cccs3)cc2)cc1	1.9
CCOC(=O)c1cnc2oc3ccc(O)cc3c2c1-c1ccccc1	13.7
CN(C)C(=O)c1ccc(-c2cccc(-c3nc(C(=O)NC4CCCCC4)cc4c3[C@H](CCO)N([S@@](=O)C(C)(C)C)C4)c2)cc1	-47.6
Cc1ccccc1C(=O)O/N=C1\C(=O)c2ccccc2-c2ccccc21	-85.9*
O=C(Cc1ccc(Cl)cc1)NCCc1csc(-c2cccc(F)c2)n1	-6.6
CCOc1cc(C(=O)N2CCc3c([nH]c4ccccc34)C2c2cccnc2)cc(OCC)c1OCC (centres undefined)	-66.6
